Screening data from PubChem.
ANO1 activ: TMEM16A chloride channel activators or potentiators, primary screen, cell-based, HTS; HEK293 TMEM16A/YFP-H148Q/I152L, iodide quench fluorescence; active compounds read low; B-score at 10 µM; 340,000 tested, 0.3% active; Anoctamin-1 (Mus musculus), Q8BHY3;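 active = fluorescence-ratio B-score plate-corrected deviation score at least 3 library SD below zero, with starting fluorescence score within 5 deviations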;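 note: channel opened by trigger with iodide after compound preincubation; score built on the fluorescence ratio of max minus min over baseline; more negative score means more quench and so TMEM16A activation or potentiation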
Target sequence (Q8BHY3 whole entry, looked up): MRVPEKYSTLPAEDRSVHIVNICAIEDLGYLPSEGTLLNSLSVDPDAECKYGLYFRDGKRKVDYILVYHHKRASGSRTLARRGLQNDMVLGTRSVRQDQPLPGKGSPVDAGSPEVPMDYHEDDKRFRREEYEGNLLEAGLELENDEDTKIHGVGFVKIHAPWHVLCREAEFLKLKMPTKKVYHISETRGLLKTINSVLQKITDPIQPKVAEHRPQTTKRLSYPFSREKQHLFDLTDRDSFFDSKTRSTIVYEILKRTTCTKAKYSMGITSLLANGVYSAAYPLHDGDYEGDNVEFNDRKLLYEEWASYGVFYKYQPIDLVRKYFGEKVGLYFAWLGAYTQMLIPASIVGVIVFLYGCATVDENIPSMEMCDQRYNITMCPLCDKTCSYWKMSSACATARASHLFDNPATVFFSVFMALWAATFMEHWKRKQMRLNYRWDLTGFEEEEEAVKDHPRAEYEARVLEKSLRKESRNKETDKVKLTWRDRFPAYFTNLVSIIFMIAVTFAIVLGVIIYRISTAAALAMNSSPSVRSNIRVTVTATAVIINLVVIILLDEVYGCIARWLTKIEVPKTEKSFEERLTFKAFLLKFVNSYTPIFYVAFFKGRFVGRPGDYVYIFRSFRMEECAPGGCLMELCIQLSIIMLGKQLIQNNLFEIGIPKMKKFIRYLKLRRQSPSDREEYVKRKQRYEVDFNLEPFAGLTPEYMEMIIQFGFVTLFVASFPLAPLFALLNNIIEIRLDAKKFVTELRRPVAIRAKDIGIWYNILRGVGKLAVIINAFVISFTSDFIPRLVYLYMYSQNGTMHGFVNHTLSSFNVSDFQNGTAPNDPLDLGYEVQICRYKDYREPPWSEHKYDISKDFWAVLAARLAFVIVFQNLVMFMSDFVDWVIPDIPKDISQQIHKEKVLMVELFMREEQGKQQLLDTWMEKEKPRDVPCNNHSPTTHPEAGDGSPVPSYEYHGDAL
CHT block: inhibitors of human choline transporter CHT. CHT-expressing cells, membrane potential dye, choline response; active compounds read low. B-score at 10 µM. 310,000 tested, 0.86% active. AID 488975, 2010;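 active = B-score over 3 SD under the library average, and starting fluorescence ratio not unusually high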;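 note: choline stimulus applied at its EC90 after an EC20 pre-addition; B-score computed on integrated fluorescence ratio after choline addition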
ANO1 block: TMEM16A chloride channel inhibitors, primary screen, cell-based, HTS. 310,000 tested, 1.2% active. Anoctamin-1 (Mus musculus), Q8BHY3. normalized B-score (activity score, 25-100; higher = stronger inhibition) at 10 µM. HEK293 TMEM16A/YFP iodide influx fluorescence, ionomycin;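 active = ratio plate-corrected score three or more library SD toward inhibition, starting fluorescence score within five deviations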;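 note: score derived from kinetic fluorescence span divided by baseline fluorescence per well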
CHT PAM: CHT positive allosteric modulators, primary screen, cell-based, membrane potential dye, choline EC20; 310,000 tested, 0.49% active; CHT-expressing cells; active compounds read high; LV-AA mutant CHT in HEK293 cells; High affinity choline transporter 1 (Homo sapiens), Q9GZV3; B-score at 10 µM;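 active = initial fluorescence not abnormally high and integrated response B-score, plate-corrected, over 3 SD above library mean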
CHT inh conf: CHT inhibitors, confirmation, cell-based, membrane potential dye, duplicate; shares compounds with CHT block; CHT-expressing cells, choline membrane potential dye; LV-to-AA substituted CHT, HEK293 cells; CHT activity remaining % of control (active compounds read low), % at 10 µM; 2,400 tested, 70% active; AID 493221, 2011;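 active = choline transporter activity left, mean of duplicates at 10 µM, below buffer-only control mean minus 3 SD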;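 note: depolarization triggered by choline at its EC90 following an EC20 pre-addition; 0% = hemicholinium-3 full block and 100% = buffer-only control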
HEK293 MPD ctr: membrane potential effects in parental HEK293, counter-screen for CHT inhibitor project, cell-based, membrane potential dye; choline response; active = decrease or increase beyond buffer ±3SD; membrane potential ratio readout (active if shifted either direction beyond buffer ±3SD; no single direction) at 10 µM; shares compounds with CHT block; 2,400 tested, 4% active;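 note: parental cells lack the transporter so any hit is non-specific; ratio is peak minus trough fluorescence over baseline after EC90 choline challenge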
Active calls of the source: *; i = inactive; nt = no result given. Compounds with a hit are over-represented: about 2.4% of the library has one in this group of screens.

SMILES	ANO1 activ	CHT block	ANO1 block	CHT PAM	CHT inh conf	HEK293 MPD ctr
Cc1ccc(Nc2cc(C)nc3ncnn23)c(Cl)c1	i	-5.6*	i	i	i	i
Cn1nc(CC(=O)N2CCN(c3ccccc3)CC2)c2ccccc2c1=O	i	i	i	i	nt	nt
COc1ccc(Cl)c2sc(N(CCN(C)C)C(=O)c3ccc4c(c3)OCCO4)nc12	i	-9.8*	i	i	36%*	i
O=C(COCC(=O)Nc1cccc(C(F)(F)F)c1)Nc1cccc(C(F)(F)F)c1	i	i	i	i	nt	nt
O=C(OCC(=O)N1CCN(S(=O)(=O)c2ccc(Cl)cc2)CC1)C1CC1	i	nt	nt	nt	nt	nt
CCCCCNC(=O)c1ccc2c(=O)[nH]c3c(C(=O)NCC4CCCO4)sc(=S)n3c2c1 (stereo not given)	i	-7.8*	i	i	35%*	i
O=C(Nc1ccccc1OC(=O)c1ccccc1)c1ccccc1	i	nt	nt	nt	nt	nt
CCCc1cc(NCc2ccccn2)n2c(nc3ccccc32)c1C#N	i	i	i	i	nt	nt
C[n+]1cccc(/C=N/NC(=O)CC23CC4CC(CC(C4)C2)C3)c1	i	i	i	i	nt	nt
O=C(COc1ccccc1/C=C1\SC(=O)NC1=O)Nc1ccccc1	i	-5.7*	i	i	51%*	i
CC(C)c1ccc(Nc2c([N+](=O)[O-])c(=O)n(C)c3ccccc23)cc1	i	i	i	i	nt	nt
N/C(=N\O)c1ccc(N2CCN(c3ncccc3C(F)(F)F)CC2)nc1	i	-5.7*	i	i	45%*	i
Cn1c(=O)c(Cc2ccccc2)c(O)c2ccccc21	i	i	i	i	nt	nt
CCN1CCN(Cc2nc3c(c(=O)n(C)c(=O)n3C)n2CCc2ccccc2)CC1	i	nt	nt	nt	nt	nt
Cc1ccc(S(=O)(=O)Oc2ccc(/C=C3/C(=N)N4C(=NC3=O)SN=C4S(C)(=O)=O)cc2)cc1	i	-6.1*	i	i	48%*	i
CCc1nnc(NS(=O)(=O)c2ccc(NC(=O)c3cc(Cl)ccc3[N+](=O)[O-])cc2)s1	i	i	i	i	nt	nt
CC(/C=C1\SC(=O)N(CCCC(=O)O)C1=O)=C\c1ccccc1	i	-5*	i	i	64%*	i
Cc1ccc(NC(=O)CN2C(=O)NC3(CCc4ccccc43)C2=O)cc1Cl (stereo not given)	i	-11*	i	i	34%*	i
CCNS(=O)(=O)c1ccc(CCC(=O)N2CCN(Cc3ccccc3)CC2)cc1	i	i	i	i	nt	nt
CCc1cc2c(SCC(=O)C(C#N)=C3N(C)c4ccccc4N3C)ncnc2s1	i	i	i	i	nt	nt
CCOC(=O)/C(C#N)=C/Nc1cc(C(=O)OCC)cc2c(OC)c(OC)ccc12	i	nt	nt	nt	nt	nt
CCOC(=O)c1cn(CC)c2cc(N3CCN(C)CC3)c(F)cc2c1=O	i	i	i	i	nt	nt
C1=C2C[N+]3(CCCC3)CC2Cc2ccc3ccccc3c21 (stereo not given)	i	-7.6*	i	i	46%*	2.6*
O=C(Nc1ccccc1)c1oc2ccccc2c1NC(=O)C1CC1	i	i	i	i	nt	nt
CSc1ccc(C(=O)C2CCCN(C(=O)c3ccsc3)C2)cc1 (stereo not given)	i	-5.2*	i	i	69%*	i
SMILES	ANO1 activ	CHT block	ANO1 block	CHT PAM	CHT inh conf	HEK293 MPD ctr
Cc1ccc(N2C(=O)N(CC(=O)Nc3c(C)cc(C)cc3Cl)C(=O)C2C)cc1 (stereo not given)	i	-5*	i	i	i	i
COc1ccc(/C=C2\N=C(c3ccccc3)N(c3ccc(C(=O)O)cc3)C2=O)cc1OC	i	-6.9*	i	i	47%*	i
CCCn1c(=O)c2c(nc3n2CCCN3CCc2ccc(OC)c(OC)c2)n(C)c1=O	i	-5.2*	i	i	70%*	i
Cc1nonc1CC(=O)N1CCCC(C(=O)c2ccc(Cl)cc2)C1 (stereo not given)	i	i	i	i	nt	nt
CCNc1cc(Cl)nc(SC)n1	i	-14*	i	i	-6.5%*	i
CCN(C(=O)c1cc2c(=O)n3ccccc3nc2n1CCCOC)C1CCCCC1	i	-5*	i	i	45%*	i
CCc1cc2c(=O)n(CC)c(SC(C)C(=O)Nc3c(C)n(C)n(-c4ccccc4)c3=O)nc2s1 (stereo not given)	i	-5.6*	i	i	i	i
O=C(c1cnn2c(C(F)(F)F)cc(-c3cccs3)nc12)N1CCN(Cc2ccccc2)CC1	i	-5.5*	i	i	57%*	i
NC(N)=Nc1nc(CCN2C(=O)c3ccccc3C2=O)cs1	i	-6.3*	i	i	30%*	i
O=C(NNc1nc(-c2ccccc2)cs1)c1ccccc1	i	-7.8*	i	i	62%*	i
O=C(O)COn1c(-c2ccccc2)nc2ccc([N+](=O)[O-])cc21	i	i	i	i	nt	nt
CCCS(=O)(=O)N1CCN(Cc2ccco2)CC1	i	-6.7*	i	i	i	i
C=C(CN(C)C)C(=O)c1cc(C)ccc1C	i	nt	nt	nt	nt	nt
CCOC(=O)c1c(CSc2ccccc2)n(C)c2ccc(O)c(CN3CCN(C)CC3)c12	i	-7.6*	i	i	31%*	i
CC(C)COC(=O)n1c(=O)oc2cc(S(=O)(=O)N3CCCCC3)ccc21	i	i	i	i	nt	nt
COCc1cc(C)nc(OC)c1C(N)=O	i	i	i	i	nt	nt
O=C(Nc1ccc(S(=O)(=O)NC2=NCCCCC2)cc1)c1ccc(Cl)cc1Cl	i	-12*	i	i	-7.3%*	i
CCOC(=O)C1CCN(C(=O)COc2cc(C)c(Br)cc2C)CC1	i	-6.5*	i	i	i	i
CCc1ccc(N/C(=N/c2nc(C)cc(C)n2)NC(C)=O)cc1	i	-5.8*	i	i	58%*	i
